Compound activity deposited in PubChem by National Center for Advancing Translational Sciences (NCATS).
Sampled rows, rich in hits. Any-hit rate of the full collection: about 3.9%.
VDR inh: blocks the human vitamin D receptor; P11473; actives 0.93% (n = 400,000); AID 504847; VDR-SRC2-3 peptide fluorescence polarization, 2 h; Potency, µM, without a hit: max response, negative = inhibition, most hits filed as inhibitors; further: on the % scale 0 is the no-effect control and ±100 the full control effect
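Two reagent solutions held at 4 deg C in the dark were dispensed, compounds pinned at 23 nl, and the mixture incubated 2 h at room temperature. Read-out: fluorescence polarization of VDR–SRC2-3 peptide binding.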
PLK1 PBD inh: PLK1 (human) polo-box domain binding inhibition. Plk1 PBD binding of FITC phosphopeptide, fluorescence polarization. Potency, µM, inactives show max response, negative = inhibition, hits mostly inhibitors. actives 2.8% (n = 360,000). AID 720504; further: series mostly up to about 57 µM; on the % scale 0 is the no-effect control and ±100 the full control effect; nearly all actives have a fitted effect of over 65% in size
Target sequence (P53350 whole entry, looked up, the tested form may be a part): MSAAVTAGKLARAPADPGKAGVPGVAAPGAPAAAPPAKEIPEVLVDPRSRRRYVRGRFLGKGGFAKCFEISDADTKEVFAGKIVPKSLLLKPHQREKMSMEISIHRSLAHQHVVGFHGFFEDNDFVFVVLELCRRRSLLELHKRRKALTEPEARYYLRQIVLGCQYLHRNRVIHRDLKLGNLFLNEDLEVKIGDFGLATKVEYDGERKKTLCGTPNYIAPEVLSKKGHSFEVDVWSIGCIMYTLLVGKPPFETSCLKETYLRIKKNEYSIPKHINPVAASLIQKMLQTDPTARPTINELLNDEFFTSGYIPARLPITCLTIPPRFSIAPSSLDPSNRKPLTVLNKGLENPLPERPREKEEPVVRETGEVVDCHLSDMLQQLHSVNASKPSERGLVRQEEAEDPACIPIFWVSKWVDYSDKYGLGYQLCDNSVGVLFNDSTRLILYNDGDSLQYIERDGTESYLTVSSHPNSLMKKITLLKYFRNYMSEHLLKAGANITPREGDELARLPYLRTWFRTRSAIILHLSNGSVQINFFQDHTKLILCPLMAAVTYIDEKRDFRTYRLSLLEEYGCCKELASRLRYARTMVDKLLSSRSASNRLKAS
BRCA1 expr act: increases BRCA1 expression; MCF7-BRCA1-FFLuc reporter, luminescence, 48 h; response scale: scaled: vehicle 0%, 10 µM genistein 100%; actives 1.1% (n = 380,000); AID 624202; Potency, µM (series often up to 46.1 µM), for inactives: at the highest dose activation, most hits filed as activators; further: nearly all actives have a fitted effect of over 80% in size
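MCF7-BRCA1-FFLuc, 2000 cells/well; 2 h attach, 37 °C/5% CO2; compound 48 h; luciferase substrate 15 min; luminescence end-point. Norm. to genistein 10 microM max activation and DMSO; concentration-response curves fitted.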
Tb PFK block: T. brucei PFK enzyme inhibition; O15648; T. brucei PFK, ADP-Glo luminescence; Potency, µM (series often up to 57.5 µM), inactives show top-dose activity, negative = inhibition, usual class: inhibitors; actives 0.17% (n = 330,000);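 further: 0% = uninhibited 1x PFK enzyme wells and -100% = no-enzyme wells; nearly all actives have a fitted effect of over 60% in size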
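ADP-Glo luminescence quantified ADP after 45 min at room temperature, with 1.25 nM T. brucei PFK, 0.1 mM ATP and 0.5 mM fructose-6-phosphate in pH 8.0 TEA buffer. qHTS titrations up to 57 µM; curves classified by quality.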
Starred values were filed as active, the others as inactive; ? = inconclusive; . = not tested or not shown. The call rests on the fitted dose curve; in most records, active means well fitted curve in the direction sought with a large enough effect; inconclusive means small, poorly fitted or top-dose-only effect, or another doubt; inactive means no such curve, though single readings can be large; an effect the other way counts as inactive or inconclusive. Potency means the concentration at half of the fitted maximal effect.

SMILES	VDR inh	PLK1 PBD inh	BRCA1 expr act	Tb PFK block
O=C(NN1CCOCC1)c1cn(-c2ccccc2)nc1-c1cccs1	-19%	24µM*	14%	-11%
CN(Cc1ccco1)c1nc(-c2cccc(C#N)c2)nc2ccccc12	45µM*	.	.	.
N#Cc1ccc(/C=C/C(=O)c2ccccc2)cc1	14µM*	-26%	-2%	0%
COc1ccc(C(=O)O)cc1S(=O)(=O)NC(C)(C)C	-25%	24µM*	-3%	1%
CCCNC(=O)OCc1cccnc1Sc1ccc(C)cc1	-5%	27µM*	?	-2%
Oc1ccc(/C=N/N2CCOCC2)c(O)c1O	?	9.5µM*	-7%	-26%
Cc1ccc(NC(=O)CCC(=O)c2ccc(F)cc2)cc1Cl	5%	-6%	3%	2%
CCc1cccc(NC(=O)Cn2c(=O)n(CC3CCC(C(=O)NC)CC3)c(=O)c3sccc32)c1 (centres undefined)	-4%	.	.	.
FC(F)(F)c1cc(Cl)c2nnc(-c3cccnc3)n2c1	16%	0%	-15%	6%
CCCCCC/C=C/c1ccc(OC)c(C2C3C=CCC(C)C3C(=O)N2Cc2ccccc2)c1 (centres undefined)	-15%	.	.	.
CC(=O)N1CCN(C(=O)CSc2ncnc3sc(C)c(C)c23)CC1	-8%	30µM*	-51%	-2%
O=C(Nc1ncccc1Cl)c1ccc2c(c1)OCCO2	-18%	-3%	8.9µM*	-5%
CN1/C(=C\C(=O)COC(=O)CNC(=O)c2ccc3ccccc3c2)C(C)(C)c2ccccc21	-28%	19µM*	3%	12%
O=C(/C=C/c1ccccc1)/C=C/c1ccccc1	13µM*	-26%	-86%	-5%
COC(=O)c1ccccc1NC(=O)Cc1nc(-c2ccc(OC)cc2)no1	-1%	.	.	.
Cn1c(-n2cccc2)c(-c2c(-c3ccccc3)[nH]c3c2c(=O)n(C)c(=O)n3C)c(=O)n(C)c1=O	1%	.	.	.
Cn1nc(C(=O)Nc2ccc(F)c(Cl)c2)c2c1-c1ccccc1S(=O)(=O)C2	12%	.	.	.
CCCc1nnc(SCc2cc(=O)c3c(C)cc(C)cc3[nH]2)n1C	8%	.	.	.
O=[N+]([O-])c1ccc2c(c1N1CCCCC1)=NC1(CCCCC1)[N+]=2[O-]	-9%	21µM*	-7%	-8%
COc1cccc2cc3c(=O)n(-c4ccccc4)nc-3oc12	-25%	30µM*	-50%	19%
CC(=O)Nc1ccc2nc(-c3cccs3)[nH]c2c1	6%	-6%	6.3µM*	1%
Fc1cc2[nH]c(=S)[nH]c2cc1Cl	-8%	0%	-11%	0%
CCCC1(c2ccccc2)NC(=O)N(CC(=O)NCc2ccc(C)cc2)C1=O (centres undefined)	4%	-6%	2%	0%
COc1ccc(C(=S)N2CCOCC2)cc1OC(=O)c1ccc(C)cc1	7%	-16%	-14%	0%
CCOc1ccc(CCNC(=O)c2ccc3c(c2)c(C)c(C)n3C)cc1	23%	.	.	.
SMILES	VDR inh	PLK1 PBD inh	BRCA1 expr act	Tb PFK block
COc1ccc(CNS(=O)(=O)c2ccc(-c3ccc(=O)[nH]n3)s2)cc1OC	3%	-9%	0%	0%
COc1ccccc1N1CCN(CCCCNS(=O)(=O)c2cccc3c(N(C)C)cccc23)CC1	-12%	.	.	.
O=S(=O)(c1ccccc1)N1CCC2(CC1)CN(c1ncccn1)C2	1%	.	.	.
COc1ccc(C(C#N)=C2C=C(Cl)C(=NO)C=C2Cl)cc1	.	21µM*	5%	.
COc1ccc(OC)c(N2C(N)=NC(N)=NC23CCCC3)c1	-12%	-17%	-13%	0%
O=C(Nc1ccc(Cl)cc1)Nc1cc(S(=O)(=O)N2CCOCC2)ccc1N1CCCC1	-4%	-11%	-18%	-9%
CCc1ccc(-c2cc3c(N4CCN(c5ccccc5)CC4)nccn3n2)cc1	7%	.	?	.
CCc1ccc2nc(SCC(=O)N3CC(=O)Nc4ccccc43)c(C#N)cc2c1	?	21µM*	-57%	-2%
COc1cc(NC(=O)c2ccccn2)cc(OC)c1OC	?	6.7µM*	-21%	-2%
CCc1nnc(NC(=O)CSc2nnc(-c3ccccc3O)o2)s1	-16%	24µM*	71%	-2%
CCCc1cc(=O)[nH]c(SCC(=O)c2c[nH]c3ccccc23)n1	?	19µM*	-38%	-6%
Cc1ccc(S(=O)(=O)N2CCN(c3nc(-c4cncn4C)nc4ccccc34)CC2)cc1	-12%	.	-32%	.
CC(NC(=O)c1ccc(F)cc1)c1nc2ccccc2[nH]1 (centres undefined)	6%	.	-4%	.
COc1ccc(CCNC(=O)CNS(=O)(=O)c2ccc(N(C)C)c([N+](=O)[O-])c2)cc1OC	-20%	-28%	8%	-5%
COc1cccc(-c2nnc(NC(=O)c3ccco3)s2)c1	-20%	-11%	6.3µM*	0%
CCOC(=O)COn1c(-c2cccc(Cl)c2)nc2ccc([N+](=O)[O-])cc21	-10%	2%	7.1µM*	1%
CN1CCC[C@@H](CC2c3ccccc3Sc3ccccc32)C1	-19%	.	.	.
O=C(CN1C(=O)NC2(CCCCC2)C1=O)Nc1ccc2c(c1)OCCCO2	18%	-7%	5µM*	0%
CO[C@H]1/C=C\O[C@@]2(C)Oc3c(C)c(O)c4c(O)c(c(C=NN5CCN(C6CCCC6)CC5)c(O)c4c3C2=O)NC(=O)C(C)=CC=C[C@H](C)[C@H](O)[C@@H](C)[C@@H](O)[C@@H](C)[C@H](OC(C)=O)[C@H]1C	.	.	-17%	.
CCOC(=O)c1c(N)sc(C(=O)Nc2ccccc2F)c1C	16%	5%	?	0%
COc1ccc(/C=C/C(=O)Nc2nc(C)cc(C)n2)cc1OC	-19%	30µM*	-30%	19%
COc1cc(C2c3cc4c(cc3OC(NCc3ccccc3)C2C)OCO4)cc(OC)c1OC (centres undefined)	-3%	-7%	-74%	.
O=C(NCc1nnc(SCC(=O)N2CCc3ccccc32)o1)c1ccco1	14%	-18%	-4%	-4%
COC(=O)C(NS(N)(=O)=O)C(C)C (centres undefined)	-8%	.	.	.
O=C(Nc1ccccc1F)c1ccc2sc([C@H]3C[C@H](O)[C@@H](CO)O3)nc2c1	.	-4%	?	.
SMILES	VDR inh	PLK1 PBD inh	BRCA1 expr act	Tb PFK block
C/C(=N\NC(=O)c1ccc2c(c1)OCO2)c1ccc2c(c1)OCO2	-19%	-7%	7.9µM*	0%
CCOc1cccc2c1Oc1nc(-c3ccccc3)nc(SCC(=O)Nc3ccc(F)cc3)c1C2	-7%	.	.	.
CC1(C)CC(=O)C=C(c2ccc3[nH]ccc3c2)C1	11%	-1%	77%	.
CCc1ccccc1NC(=O)CCS(=O)(=O)c1ccc(Br)cc1	-10%	-8%	-1%	-19%
COc1ccc(Cc2nc3ccc(C(=O)NCC(C)(C)OC)cc3o2)cc1	-11%	-5%	10µM*	1%
CC[C@H]1C=C[C@@H](C(C(=O)OC)C(=O)OC)CN1C(C)=O	79µM*	27µM*	11%	.
CCOC(=O)c1c(NC(=O)CSc2cn(CCNC(=O)c3ccc(OC)cc3)c3ccccc23)sc2c1CCCC2	5%	.	-12%	.
Cc1[nH]n(-c2ccccc2)c(=O)c1C(c1ccc(C(=O)O)cc1)c1c(C)[nH]n(-c2ccccc2)c1=O	-11%	8.4µM*	-26%	20%
Cc1ccccc1OCC1Cc2c(nc(N)c(C#N)c2N)O1 (centres undefined)	11%	-5%	6.3µM*	?
COC(=O)c1cc(=O)nc(NN=C2c3ccccc3-c3ccccc32)s1	.	30µM*	-27%	.
O=S(=O)(c1ccccc1)c1nnn2c1nc(NCc1ccccc1)c1cc(Cl)ccc12	-3%	.	.	.
